Assay results reported in PubChem BioAssay (NCATS).
Inconclusive results are not listed. Entries that show only a call come without a potency. The source made the active and inactive calls. Unless noted, the call rests on the fitted dose curve; in most records, active means well fitted curve in the direction sought with a large enough effect in the repeat runs; inconclusive means weak or mixed curves; inactive means no such curve, though single readings can be large; an effect the other way counts as inactive or inconclusive.

Columns and labels:
[1] = A High-Content qHTS Against Drug Library for the Identification of Small Molecules that Inhibit DYT1 Early Onset Primary Dystonia-Associated Cell Pathology (AID 1645839; calls by dose curve; further: series mostly up to about 46 µM)
In short: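 Cells were seeded and left for 24 h, then dosed with compound alongside tetracycline induction of mutant EGFP-TorsinA. They were incubated for 48 h, fixed in 4% paraformaldehyde, permeabilized and imaged for mislocalization (%pathology) and cell count.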

[2] = target: Cytochrome P450 2D6 (Homo sapiens) (UniProt P10635); experiment: Cytochrome P450 family 2 subfamily D member 6 (CYP2D6) small molecule antagonists: luciferase biochemical (cell-free) qHTS assay (AID 1645840); further: nearly all actives have a fitted effect of over 55% in size; further: potency means the concentration at half of the fitted maximal effect
Sequence of Cytochrome P450 2D6 (Homo sapiens) (P10635 whole entry, looked up): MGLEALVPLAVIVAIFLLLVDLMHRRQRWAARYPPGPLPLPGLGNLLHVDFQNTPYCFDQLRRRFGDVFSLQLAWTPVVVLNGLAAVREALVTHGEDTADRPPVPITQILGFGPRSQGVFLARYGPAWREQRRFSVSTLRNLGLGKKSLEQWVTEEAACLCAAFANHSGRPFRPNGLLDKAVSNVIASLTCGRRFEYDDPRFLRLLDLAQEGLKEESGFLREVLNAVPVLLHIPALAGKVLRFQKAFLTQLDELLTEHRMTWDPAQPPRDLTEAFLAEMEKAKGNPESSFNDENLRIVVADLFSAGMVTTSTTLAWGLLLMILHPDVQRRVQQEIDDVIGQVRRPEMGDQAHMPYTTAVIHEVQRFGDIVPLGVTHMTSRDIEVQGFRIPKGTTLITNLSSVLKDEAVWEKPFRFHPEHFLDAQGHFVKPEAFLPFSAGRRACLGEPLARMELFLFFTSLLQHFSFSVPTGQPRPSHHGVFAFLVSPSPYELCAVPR
In short: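 P450-Glo CYP2D6 system: proluciferin substrate converted by enzyme to luciferin, read by luminescence proportional to activity. Enzyme-substrate mix with compound 10 min at room temperature, then NADPH regeneration 1 h before detection reagent.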

[3] = target: Cytochrome P450 2C9 (Homo sapiens) (UniProt P11712); experiment: Cytochrome P450 family 2 subfamily C member 9 (CYP2C9) small molecule antagonists: luciferase biochemical (cell-free) qHTS assay (AID 1645842); further: nearly all actives have a fitted effect of over 55% in size; further: potency means the concentration at half of the fitted maximal effect
Sequence of Cytochrome P450 2C9 (Homo sapiens) (P11712 whole entry, looked up): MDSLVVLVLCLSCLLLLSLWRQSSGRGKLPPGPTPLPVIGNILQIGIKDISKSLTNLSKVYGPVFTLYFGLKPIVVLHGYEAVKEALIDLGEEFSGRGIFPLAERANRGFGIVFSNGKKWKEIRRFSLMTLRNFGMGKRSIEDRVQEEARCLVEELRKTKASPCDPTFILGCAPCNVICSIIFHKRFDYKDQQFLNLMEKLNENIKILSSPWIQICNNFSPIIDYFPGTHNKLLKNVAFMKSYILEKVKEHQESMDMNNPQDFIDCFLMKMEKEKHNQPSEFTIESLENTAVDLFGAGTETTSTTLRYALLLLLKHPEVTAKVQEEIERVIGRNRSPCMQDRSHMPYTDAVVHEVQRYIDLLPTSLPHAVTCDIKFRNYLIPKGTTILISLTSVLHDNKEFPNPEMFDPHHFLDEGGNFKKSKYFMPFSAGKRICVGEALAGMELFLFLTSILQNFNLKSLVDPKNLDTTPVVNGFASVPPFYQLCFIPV
In short: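 P450-Glo CYP2C9 system: proluciferin substrate with enzyme in mix containing 0.4% BSA, 10 min at room temperature, then NADPH regeneration solution added and incubated 1 h at 37C. Detection reagent stopped reaction; luminescence read after 20 min as RLU.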

[4] = Primary qHTS for small molecule stabilizers of the endoplasmic reticulum resident proteome: Secreted ER Calcium Modulated Protein (SERCaMP) assay (AID 1508630; active means well fitted curve in the direction sought with a large enough effect; an effect the other way counts as inactive or inconclusive)
In short: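 The SH-SY5Y reporter protocol was run at 3 concentrations up to 38.3 uM (primary) or 11 concentrations (follow-up): 16 h compound, 100 nM thapsigargin for 4 h, then extracellular luciferase luminescence.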

[5] = target: Papain (Carica papaya) (UniProt P00784); experiment: Primary qHTS assay for inhibitors of the protease papain (AID 1645873; active means well fitted curve in the direction sought with a large enough effect; an effect the other way counts as inactive or inconclusive;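 further: papain turnover of Z-FR-AMC read as the AMC fluorescence gain over 10 min; series mostly up to about 50 µM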)
Sequence of Papain (Carica papaya) (P00784 whole entry, looked up): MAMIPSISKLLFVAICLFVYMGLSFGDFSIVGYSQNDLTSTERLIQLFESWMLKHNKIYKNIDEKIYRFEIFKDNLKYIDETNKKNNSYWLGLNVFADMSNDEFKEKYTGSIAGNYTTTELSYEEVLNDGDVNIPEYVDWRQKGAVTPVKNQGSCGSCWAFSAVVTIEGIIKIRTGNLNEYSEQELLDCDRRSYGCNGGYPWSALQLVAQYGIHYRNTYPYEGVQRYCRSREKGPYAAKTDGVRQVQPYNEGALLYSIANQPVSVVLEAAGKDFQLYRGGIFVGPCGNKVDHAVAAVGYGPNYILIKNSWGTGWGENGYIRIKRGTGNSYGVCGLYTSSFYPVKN

[6] = target: Cytochrome P450 3A4 (Homo sapiens) (UniProt P08684); experiment: Cytochrome P450 family 3 subfamily A member 4 (CYP3A4) small molecule antagonists: luciferase qHTS assay (AID 1645841); further: nearly all actives have a fitted effect of over 45% in size
Sequence of Cytochrome P450 3A4 (Homo sapiens) (P08684 whole entry, looked up): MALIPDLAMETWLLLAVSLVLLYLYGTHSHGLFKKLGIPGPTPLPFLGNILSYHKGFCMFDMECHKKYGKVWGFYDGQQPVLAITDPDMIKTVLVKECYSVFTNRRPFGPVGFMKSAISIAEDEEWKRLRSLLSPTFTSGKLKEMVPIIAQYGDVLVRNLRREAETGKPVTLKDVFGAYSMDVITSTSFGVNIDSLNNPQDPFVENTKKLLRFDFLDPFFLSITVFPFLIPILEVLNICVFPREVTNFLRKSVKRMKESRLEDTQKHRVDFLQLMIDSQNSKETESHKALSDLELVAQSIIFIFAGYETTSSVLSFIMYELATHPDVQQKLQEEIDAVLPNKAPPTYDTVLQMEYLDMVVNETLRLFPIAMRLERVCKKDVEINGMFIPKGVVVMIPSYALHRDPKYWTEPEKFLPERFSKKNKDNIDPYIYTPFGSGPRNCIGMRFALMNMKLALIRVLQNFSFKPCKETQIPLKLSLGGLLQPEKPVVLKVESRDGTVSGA
In short: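 P450-Glo CYP3A4 enzyme with proluciferin substrate preincubated 10 min with compound at room temperature, then NADPH regeneration 1 h. Luciferin detection reagent added for 20 min; luminescence recorded. Ketoconazole positive control.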

With `Cc1[nH]cnc1-c1ccc(Cl)cc1` the Potency [1] was “inactive” and the Potency [2] was 17.4 µM (active).
With `CCC(C(=O)OCCN1CCOC(c2ccccc2)C1C)c1ccccc1` (centres undefined) the Potency [1] was “inactive”, the Potency [2] was 1.74 µM (active) and the Potency [3] was 2.19 µM (active).
In the case of `Brc1ccc([C@H]2CN3CCSC3=N2)cc1`, the Potency [4] is reported as “inactive” and the outcome [5] is reported as “inactive”.
In the case of `CCOC(=O)c1cc(=O)c2c(OCC(COc3cccc4oc(C(=O)OCC)cc(=O)c34)OC(=O)[C@@H](N)CCCCN)cccc2o1`, the Potency [1] is reported as “inactive”.
With `N=C(N)c1ccc(OCCCOc2ccc(C(=N)N)cc2)cc1` the Potency [1] was “inactive”, the Potency [2] was “inactive” and the Potency [6] was “inactive”.
For `CC1CC(=O)NN=C1c1ccc(NCC(C)(C)NCC(O)COc2cc(Cl)ccc2C#N)cc1` (centres undefined), the Potency [1] was “inactive”, the Potency [2] was 0.871 µM (active) and the Potency [3] was 0.977 µM (active).
For `CCCCOCCOC(=O)c1cccnc1`, the Potency [1] was “inactive”.
For `CC(C)(C)C(=O)OCOC(=O)C1N2C(=O)CC2S(=O)(=O)C1(C)C` (centres undefined), the Potency [1] was “inactive” and the Potency [2] was “inactive”.
With `CNC(=O)c1c(I)c(NC(C)=O)c(I)c(C(=O)O)c1I` the Potency [1] was “inactive”, the Potency [2] was “inactive” and the Potency [3] was “inactive”.
With `CC(C)C(C)(C)C(C)(C)C(C)(C)S` the Potency [1] was “inactive” and the Potency [2] was “inactive”.
With `CC(NN)c1ccccc1` (centres undefined) the Potency [1] was “inactive”.
In the case of `c1ccc2c(c1)CCc1ccccc1N2`, the Potency [1] is reported as “inactive”.
With `Cc1ccc(O)cc1` the Potency [1] was “inactive”.
In the case of `CC(=O)Nc1c(I)c(NC(C)=O)c(I)c(C(=O)O)c1I`, the Potency [1] is reported as “inactive”, the Potency [2] is reported as “inactive” and the Potency [3] is reported as “inactive”.
For `O=C(c1ccccc1)c1ccccc1`, the Potency [1] was “inactive”.
In the case of `CCOC(=O)Oc1ccc(CCNC(=O)[C@H](CCSC)NC(C)=O)cc1OC(=O)OCC`, the Potency [1] is reported as “inactive” and the Potency [2] is reported as “inactive”.
For `CC(COc1ccccc1)NN` (centres undefined), the Potency [1] was “inactive”, the Potency [2] was 16.9 µM (active) and the Potency [3] was 23.9 µM (active).
For `CC(=O)CC/C=C(\C)CC/C=C(\C)CC/C=C(\C)CCC=C(C)C`, the Potency [1] was “inactive” and the Potency [2] was “inactive”.
With `NC(=O)COCCN1CCN(C(c2ccccc2)c2ccc(Cl)cc2)CC1` (centres undefined) the Potency [1] was “inactive”, the Potency [2] was “inactive” and the Potency [3] was “inactive”.
